From PubChem BioAssay
SIRT5 inh = sirtuin-5 (human) deacylase inhibition | Q9NXA8 | Purified SirT5, succinyl-peptide AMC, trypsin-coupled fluorescence | inhibition, % at 15 µM | 330,000 tested, 1.1% active | AID 652115; in the data active = inhibition above about 15%
GSIS activator = GLuc luminescence reporter in INS-1E cells, primary screen for activators of glucose-dependent secretion of insulin | AID 743287 | INS-1E GLuc reporter insulin secretion, 2-3 h | activation, % at 16.6 µM | 370,000 tested, 0.61% active;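 active = lowest replicate activation of at least 40%, so every replicate reaches that level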;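 note: 0% = median of neutral control wells and 100% = median of IBMX positive control wells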
Casp6 inh = caspase-6 (human) enzyme inhibition; purified caspase-6, Z-VEID-R110 cleavage fluorescence; inhibition, % at 12.5 µM; 350,000 tested, 0.53% active; AID 686996;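 active = mean inhibition across replicates at least about 35%, with every replicate also reaching that limit, limit read from the data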;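 note: 0% = median of neutral control wells and 100% = no fluorescence left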
Target sequence (P55212 24-179 limits assumed): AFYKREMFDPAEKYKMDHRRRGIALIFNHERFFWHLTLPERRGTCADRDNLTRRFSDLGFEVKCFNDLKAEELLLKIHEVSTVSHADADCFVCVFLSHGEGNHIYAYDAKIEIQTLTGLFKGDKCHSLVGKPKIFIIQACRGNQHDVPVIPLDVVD
Target sequence (P55212 194-293 limits assumed): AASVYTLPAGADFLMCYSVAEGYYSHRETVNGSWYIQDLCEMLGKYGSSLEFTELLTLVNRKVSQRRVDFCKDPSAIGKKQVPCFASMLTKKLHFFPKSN
ERAP1 HTS inh = blocks human ERAP1 aminopeptidase activity; inhibition, % at 10.7 µM; 340,000 tested, 0.15% active; recombinant ERAP1, Leu-AMC fluorescence, 60 min; Q9NZ08;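 active = mean replicate inhibition of at least 30%, or all replicates individually reaching that 30% level; inactive = mean below 30% and not every replicate reaching it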;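 note: 0% = neutral control wells and 100% = L-leucinethiol positive control wells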
FGF22 binding = binders of recombinant human FGF22 by thermal shift; 340,000 tested, 1.5% active; AID 651658; SYPRO orange fluorescence; percent of sucrose octasulfate shift, DMSO zero; activity (Tm shift, normalised), % at 9.99 µM;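 active = mean Tm shift, scaled 0 neutral to 100 positive control, at about 1.3% or above, every replicate too, limit read from the data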
The depositor's hits bear a star; . = no result shown. An excerpt weighted towards active compounds, which were near 3.3% of everything screened.

SMILES | SIRT5 inh | GSIS activator | Casp6 inh | ERAP1 HTS inh | FGF22 binding
CC1CCN(C(c2nnnn2CCc2ccccc2)C(C)C)CC1 (configuration not stated) | 5 | -22 | 0 | . | 0
O=C(C[C@@H]1CC[C@H]2[C@@H](COC[C@H](O)CN2C(=O)c2ccccc2F)O1)NCc1ccc(-c2ccccc2)cc1 | 6 | -12 | 2 | 1 | 0
CCn1cc(CN2CCN(Cc3ccc(OC)c(C)c3C)C(CCO)C2)c(C)n1 (configuration not stated) | 0 | -1 | 7 | 0 | 0
C/C=C/c1cnc2c(c1)C(=O)N([C@H](C)CO)C[C@H](C)[C@H](CN(C)C(=O)NC1CCCCC1)O2 | 5 | 20 | -1 | 0 | 0
O=C(O)c1cnn(-c2nc(-c3cccc(F)c3)cs2)c1C(F)(F)F | -1 | 13 | 4 | -4 | 0
Cc1ccnc(NCc2cccc3ccccc23)c1 | 53* | 7 | 5 | 0 | 0
C[C@H](CO)N1C[C@H](C)[C@@H](CN(C)CC2CCCCC2)OCCCC[C@H](C)Oc2ccc(NC(=O)Nc3cccc4ccccc34)cc2C1=O | -1 | -6 | 1 | -1 | 1.5*
CS(=O)(=O)Nc1ccc2c(c1)[C@H]1C[C@@H](CC(=O)NCCc3ccccc3)O[C@H](CO)[C@H]1O2 | 0 | 3 | 0 | -1 | 0
Cc1ccc(NC(=O)CN(C)C(=O)COc2ccc(C(=O)c3ccc(F)cc3)cc2)cc1 | -1 | -18 | -2 | 3 | 44*
CC(C)NC(=O)Nc1ccc2c(c1)C(=O)N([C@H](C)CO)C[C@@H](C)[C@@H](CN(C)C(=O)Nc1ccc(F)cc1)O2 | . | 9 | . | . | .
C#Cc1cccc(C(=O)N(Cc2cccnc2)CC2CCCN(C3CCCCC3)C2)c1 (configuration not stated) | . | . | -10 | 3 | 43*
CN1c2ccc(C3=CCCCC3)cc2[C@@H]2[C@@H](CCN2C(=O)C2CCCCC2)[C@@H]1CO | 18* | . | . | . | .
OC[C@@H]1[C@H](c2ccc(C#Cc3ccccc3)cc2)[C@H]2CN(CC3CCOCC3)CCCCN12 | 2 | 8 | 0 | 1 | 0
CCn1c(SCC(=O)N/N=C/c2ccc(OC)c(OC)c2)nc2ccccc21 | . | 84* | . | . | .
O=C(Cc1ccccc1)NN1C(=O)/C(=C/c2ccccc2C(=O)O)SC1=S | 5 | -1 | 62* | -7 | 1
Cc1ccccc1N1C(=O)C2ON(c3ccccc3)C(c3ccco3)C2C1=O (configuration not stated) | 23* | 7 | 1 | 6 | 0
c1ccc(-c2ccccc2OCc2nnc3n2CCC3)cc1 | . | 16 | -2 | -2 | 43*
COc1ccc(S(=O)(=O)Nc2ccc3c(c2)C(=O)N([C@@H](C)CO)C[C@@H](C)[C@@H](CN(C)S(=O)(=O)c2ccccc2)OCCCC[C@@H](C)O3)cc1 | 20* | -44 | 1 | -2 | 0
COc1ccc(-c2[nH]ncc2CN2CCC(OCc3cccnc3)CC2)c(F)c1 | -1 | -1 | -7 | -4 | 0
O=c1cc(CSc2ccc(Cl)cc2)nc(-c2ccncc2)[nH]1 | -2 | 5 | -1 | 7 | 43*
O=C(CN(CC1CCCO1)C(=O)CNS(=O)(=O)c1ccccc1)NCc1ccco1 (configuration not stated) | -2 | 11 | 0 | 0 | 43*
CO[C@@H](CN(C)Cc1ccc(-c2ccccn2)cc1)[C@H](C)CN(C(=O)Nc1ccc(F)cc1)[C@H](C)CO | 0 | -4 | -3 | 0 | 8.2*
O=C(O)CCCC(=O)Nc1ccccc1C(=O)N1CCOCC1 | 28* | -14 | -2 | -1 | 0
O=S(=O)(NCc1ccccn1)c1cc(Cl)ccc1Cl | 0 | 5 | -1 | 0 | 0
CCCCc1nnc(NC(=O)C2CCCO2)s1 (configuration not stated) | . | 12 | . | . | .
SMILES | SIRT5 inh | GSIS activator | Casp6 inh | ERAP1 HTS inh | FGF22 binding
Cc1ccc(C(OCC(C)(C)C[N+](C)(C)C)c2ccccc2)cc1 (configuration not stated) | -1 | 10 | -5 | 39* | 0
CC(C)CC#Cc1ccc2c(c1)O[C@H](CN(C)C(=O)NC1CCCC1)[C@@H](C)CN([C@@H](C)CO)S2(=O)=O | 19* | 4 | 1 | -2 | 0
COc1cc(N)c2ncccc2c1OC | -1 | . | 9 | 2 | 0
O=CC(O)C1OC(=O)C(O)C1O (configuration not stated) | 0 | 25 | 41* | -2 | 0
COc1cccc2cccc(/C=N/n3cnnc3)c12 | 1 | -1 | 1 | 2 | 43*
CN1CCn2cnc(C(=O)NCc3ccc(CNC(=O)OC(C)(C)C)cc3)c2C1=O | -4 | 0 | 2 | -4 | 0
